Inconclusive results are not listed. Some structures have more than one record in an assay (separate samples or runs), and their calls can disagree. Activity calls are given as the source filed them. The calls were made as follows, unless noted: active = hit-call score of the fitted dose curve at least 0.9, where 1 is the maximum; inconclusive = response in the unintended direction; inactive = score below 0.9.
Legend:
[1] = TOX21_p53_BLA_p2_viability: Viability Assessment in the Tox21 HCT-116 p53 Agonism Beta-lactamase Assay, Phase 2 (AID 2283591);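 also: compound exposure lasted 16 h at 37 °C; actives lower the ATP signal meaning cytotoxicity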
Summary of the method: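 HCT-116 p53-bla cells (4000/well) rested 5 h at 37C, then received compounds in DMSO (217-fold dilution) for 16 h at 37C, 5% CO2. After the CCF4 read, CellTiter-Glo was added; ATP luminescence was read after 30 min at room temperature.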

[2] = target: Cellular tumor antigen p53 (Homo sapiens) (UniProt P04637); experiment: TOX21_p53_BLA_p2_ratio: Tox21 HCT-116 p53 Agonism Beta-lactamase Assay, Ratio, Phase 2 (AID 2283592)
Chain of Cellular tumor antigen p53 (Homo sapiens) (P04637 whole entry, looked up): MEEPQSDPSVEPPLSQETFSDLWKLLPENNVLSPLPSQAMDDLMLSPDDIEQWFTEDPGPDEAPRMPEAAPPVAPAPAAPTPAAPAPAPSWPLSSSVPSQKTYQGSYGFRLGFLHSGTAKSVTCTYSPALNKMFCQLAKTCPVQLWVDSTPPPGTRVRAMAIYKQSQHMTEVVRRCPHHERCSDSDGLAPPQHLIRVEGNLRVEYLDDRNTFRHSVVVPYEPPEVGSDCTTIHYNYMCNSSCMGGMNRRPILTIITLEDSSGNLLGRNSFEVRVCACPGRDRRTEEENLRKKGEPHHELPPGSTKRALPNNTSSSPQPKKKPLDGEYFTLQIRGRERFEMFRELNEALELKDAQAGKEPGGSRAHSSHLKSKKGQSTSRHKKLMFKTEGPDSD
Summary of the method: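 In this cell-based reporter format, HCT116 cells were dosed with chemicals delivered from DMSO by 217-fold dilution and incubated 16 h at 37C. Emission at 460 and 530 nm after 2 h CCF4-AM loading provided the ratio, fitted upward versus DMSO.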

[3] = TOX21_p53_BLA_p3_viability: Viability Assessment in the Tox21 HCT-116 p53 Agonism Beta-lactamase Assay, Phase 3 (AID 2283593);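 also: cells exposed to compound for 16 h before reading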
Summary of the method: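 HCT-116 cells (4000/well) rested 5 h at 37C, then got DMSO compounds by pin tool (217-fold dilution) for 16 h at 37C, 5% CO2. After the bla read, CellTiter-Glo was added and luminescence read at 30 min, room temperature.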

[4] = target: Cellular tumor antigen p53 (Homo sapiens) (UniProt P04637); experiment: TOX21_p53_BLA_p3_ratio: Tox21 HCT-116 p53 Agonism Beta-lactamase Assay, Ratio, Phase 3 (AID 2283596)
Summary of the method: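 HCT116 p53-bla cells (4000/well) given compound in DMSO (217-fold dilution) after 5 h, incubated 16 h at 37C. CCF4-AM substrate 2 h at room temperature; 460/530 nm emission ratio, gain fitted against DMSO.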

[5] = TOX21_p53_BLA_p4_viability: Viability Assessment in the Tox21 HCT-116 p53 Agonism Beta-lactamase Assay, Phase 4 (AID 2283597);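 also: hits lower the luminescence signal meaning cytotoxicity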
Summary of the method: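 We seeded HCT116 p53 reporter cells at 4000/well and waited 5 h. We then added compounds in DMSO at a 217-fold dilution and incubated for 16 h. Viability was read as CellTiter-Glo luminescence after 30 min at RT.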

[6] = target: Cellular tumor antigen p53 (Homo sapiens) (UniProt P04637); experiment: TOX21_p53_BLA_p5_ratio: Tox21 HCT-116 p53 Agonism Beta-lactamase Assay, Ratio, Phase 5 (AID 2283599)
Summary of the method: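 HCT-116 cells carrying a p53-inducible beta-lactamase reporter were seeded at 4000 cells/well and dosed after 5 h with compound in DMSO (217-fold dilution). After 16 h at 37C, CCF4-AM substrate was added for 2 h, and the 460/530 nm emission ratio was scored as gain-of-signal versus DMSO.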

[7] = TOX21_p53_BLA_p5_viability: Viability Assessment in the Tox21 HCT-116 p53 Agonism Beta-lactamase Assay, Phase 5 (AID 2283600)
Summary of the method: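 Compounds, pinned from DMSO at 217-fold dilution, were left on the cells for 16 h. The viability endpoint was ATP content measured by CellTiter-Glo luminescence, where falling signal reflects cytotoxicity.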

[8] = target: Cellular tumor antigen p53 (Homo sapiens) (UniProt P04637); experiment: TOX21_p53_BLA_p4_ratio: Tox21 HCT-116 p53 Agonism Beta-lactamase Assay, Ratio, Phase 4 (AID 2283601)
Summary of the method: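 HCT116 cells carrying an inducible beta-lactamase reporter were plated at 4000 cells/well, rested 5 h, then exposed to compounds in DMSO (217-fold dilution) for 16 h at 37C. CCF4-AM substrate was loaded 2 h at room temperature; 460/530 nm emission ratio scored gain-of-signal versus DMSO.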

[9] = CCTE_Shafer_MEA_dev_firing_rate_mean: CCTE's Neural Network Formation Assay for Mean Firing Rate, Shafer Lab (AID 2284031; active = hit-call score of the fitted dose curve at least 0.9, where 1 is the maximum; inactive = score below 0.9)
Summary of the method: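 Primary rat cortical neurons on 48-well MEA plates, exposed from plating day 0 with dosing renewed on DIV 5 and 9. Mean well firing rate over active electrodes, recorded days 5, 7, 9, 12, summarised as trapezoidal AUC.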

[10] = CCTE_Shafer_MEA_dev_burst_rate: CCTE's Neural Network Formation Assay for Burst Rate, Shafer Lab (AID 2284042; active = hit-call score of the fitted dose curve at least 0.9, where 1 is the maximum; inactive = score below 0.9)
Summary of the method: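 Rat primary cortical cultures on PEI/laminin MEA; compound from plating, re-dosed at DIV 5, 9 media change. Single-electrode bursts/recording length, well mean of active electrodes; AUC over DIV 5–12 recordings; loss-of-signal vs DMSO.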

[11] = CCTE_Shafer_MEA_dev_bursting_electrodes_number: CCTE's Neural Network Formation Assay for Number of Bursting Electrodes, Shafer Lab (AID 2284043)
Summary of the method: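 Primary rat cortical neurons were cultured on PEI-coated 48-well MEA plates (16 electrodes/well) and exposed from plating through day 12, with compound renewed at feeds on DIV 5 and 9. Electrodes bursting ≥1 per 2 min were counted on DIV 5, 7, 9, 12; trapezoidal AUC taken.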

[12] = CCTE_Shafer_MEA_dev_per_burst_interspike_interval: CCTE's Neural Network Formation Assay for Burst Interspike Interval, Shafer Lab (AID 2284044; active = hit-call score of the fitted dose curve at least 0.9, where 1 is the maximum; inactive = score below 0.9)
Summary of the method: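 Readout is the average time between spikes inside single-electrode bursts, taken as a well mean across bursting electrodes. Cortical neurons from rat developed networks on MEA plates under continuous 12-day exposure; recordings on days 5, 7, 9 and 12 were integrated by trapezoidal AUC.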

[13] = CCTE_Shafer_MEA_dev_burst_duration_mean: CCTE's Neural Network Formation Assay for Mean Burst Duration, Shafer Lab (AID 2284045; active = hit-call score of the fitted dose curve at least 0.9, where 1 is the maximum; inactive = score below 0.9)
Summary of the method: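 Primary rat cortical neurons on PEI-coated 16-electrode MEA wells, exposed from plating through day 12 with compound renewed at DIV 5 and 9; spontaneous activity recorded days 5, 7, 9, 12. Well-mean burst duration collapsed as trapezoidal AUC, fitted for loss versus DMSO.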

[14] = CCTE_Shafer_MEA_dev_inter_network_spike_interval_mean: CCTE's Neural Network Formation Assay for Mean Inter-network Spike Interval, Shafer Lab (AID 2284047; active = hit-call score of the fitted dose curve at least 0.9, where 1 is the maximum; inactive = score below 0.9)
Summary of the method: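 Primary rat cortical neurons on PEI-coated 48-well MEAs (16 electrodes/well) were exposed from plating day 0 to DIV 12, with dosing renewed at DIV 5 and 9. Recordings at DIV 5, 7, 9, 12 were collapsed by trapezoidal AUC, loss-of-signal fit vs DMSO.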

[15] = CCTE_Shafer_MEA_dev_network_spike_number: CCTE's Neural Network Formation Assay for Number of Network Spikes, Shafer Lab (AID 2284048; active = hit-call score of the fitted dose curve at least 0.9, where 1 is the maximum; inactive = score below 0.9)
Summary of the method: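 Primary rat cortical neurons were seeded at 1.5 x 10^5 cells/well on PEI-coated 16-electrode MEA wells with laminin, exposed from plating day 0, compound renewed at DIV 5 and 9. Network spikes were recorded on days 5, 7, 9, 12 and summarized as trapezoidal AUC versus DMSO.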

[16] = CCTE_Shafer_MEA_dev_network_spike_peak: CCTE's Neural Network Formation Assay for Mean Number of Electrodes in Network Spike, Shafer Lab (AID 2284049; active = hit-call score of the fitted dose curve at least 0.9, where 1 is the maximum; inactive = score below 0.9)
Summary of the method: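 Continuous 12-day exposure of rat cortical cultures, starting at plating, on MEA plates. Endpoint: electrodes participating in network-spike peaks, AUC across DIV 5–12, DMSO as negative control.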

[17] = CCTE_Shafer_MEA_dev_spike_duration_mean: CCTE's Neural Network Formation Assay for Mean Spike Duration, Shafer Lab (AID 2284051; active = hit-call score of the fitted dose curve at least 0.9, where 1 is the maximum; inactive = score below 0.9;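 also: mean network spike duration pooled as area under curve over DIV 5 to 12 recordings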)
Summary of the method: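 Rat cortical primary cultures, 48-well MEA (16 electrodes/well); compound from plating, renewed DIV 5, 9. Network spike duration (AxIS adaptive detector) recorded DIV 5/7/9/12, combined as trapezoidal AUC; loss direction vs DMSO.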

[18] = CCTE_Shafer_MEA_dev_network_spike_duration_std: CCTE's Neural Network Formation Assay for Standard Deviation of Network Spike Duration, Shafer Lab (AID 2284052; active = hit-call score of the fitted dose curve at least 0.9, where 1 is the maximum; inactive = score below 0.9;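 also: area under curve of spike duration SD across recording days 5 to 12; hits are decreases in network spike duration SD versus DMSO vehicle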)
Summary of the method: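 Rat cortical cultures, 1.5 x 10^5 cells/well, exposed continuously from plating to DIV 12 with media/compound renewal at DIV 5, 9. Spontaneous activity recorded DIV 5/7/9/12, AxIS adaptive spike detector; AUC across days; negative direction vs DMSO.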

[19] = CCTE_Shafer_MEA_dev_per_network_spike_spike_number_mean: CCTE's Neural Network Formation Assay for Mean Number of Spikes in a Network Spike, Shafer Lab (AID 2284053; active = hit-call score of the fitted dose curve at least 0.9, where 1 is the maximum; inactive = score below 0.9)
Summary of the method: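 Rat cortical primary cultures on 48-well MEA; compound from day 0, re-dosed with full media change DIV 5, 9. Recorded DIV 5, 7, 9, 12; spikes in 0.05 s window at network-spike peak ÷ total network spikes; AUC; loss vs DMSO.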

[20] = CCTE_Shafer_MEA_dev_per_network_spike_spike_percent: CCTE's Neural Network Formation Assay for Percent of Spikes in a Network Spike, Shafer Lab (AID 2284054; active = hit-call score of the fitted dose curve at least 0.9, where 1 is the maximum; inactive = score below 0.9)
Summary of the method: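 Primary rat cortical neurons on 16-electrode MEA wells (PEI-coated, laminin at plating), exposed from day 0 with renewal at DIV 5 and 9; spikes within 0.05 s of network-spike peaks over total spikes, AUC across days 5, 7, 9, 12.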

[21] = CCTE_Shafer_MEA_dev_LDH: CCTE's Lactate Dehydrogenase Assay for Cytotoxicity in the Neural Network Formation Assay, Shafer Lab (AID 2284068);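 also: exposure for twelve days from plating with re-dosing on DIV 5 and 9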
Summary of the method: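 Rat cortical primary neurons, MEA culture; dosing day 0–12, full medium plus compound exchange DIV 5, 9. Read-out: LDH enzyme activity, spectrophotometric. DMSO = negative control/baseline; signal loss → cytotoxicity.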

[22] = CCTE_Shafer_MEA_dev_AB: CCTE's Alamar Blue Assay for Cytotoxicity in the Neural Network Formation Assay, Shafer Lab (AID 2284083);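 also: resazurin reduction fluorescence as viability of cultured neurons; twelve days of exposure from plating with re-dosing on DIV 5 and 9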
Summary of the method: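 Rat cortical primary cultures, 1.5 x 10^5 cells/well on MEA; continuous compound exposure over 12 days of network development, re-dosed with full medium change DIV 5 and 9. Alamar Blue fluorescence; loss of signal = cytotoxicity vs DMSO baseline.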

[23] = CCTE_Shafer_MEA_dev_mutual_information_norm: CCTE's Neural Network Formation Assay for Mutual Information Normalization, Shafer Lab (AID 2284091; active = hit-call score of the fitted dose curve at least 0.9, where 1 is the maximum; inactive = score below 0.9)
Summary of the method: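 Rat cortical cultures, 48-well MEA, continuous exposure DIV 0–12 with full media/compound change DIV 5 and 9. Readout: inter-electrode mutual information, AxIS adaptive spike detection; AUC across DIV 5/7/9/12 recordings; DMSO baseline, negative fitting direction.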

[24] = CCTE_Shafer_MEA_dev_correlation_coefficient_mean: CCTE's Neural Network Formation Assay for Mean Correlation Coefficient, Shafer Lab (AID 2284093; active = hit-call score of the fitted dose curve at least 0.9, where 1 is the maximum; inactive = score below 0.9)
Summary of the method: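 Rat cortical cultures, 1.5 x 10^5 cells/well, dosed from day 0 for 12 days. Spontaneous spikes recorded DIV 5/7/9/12; electrode-pair correlation coefficients averaged, AUC taken. Fit in loss direction vs DMSO.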

Cc1cc(C(C)(C)c2cc(C)c(O)c(C)c2)cc(C)c1O
AC50 [1]: 44.8 µM (active)
AC50 [2]: 20.7 µM (active)
outcome [3]: inactive
AC50 [4]: 18.8 µM (active)
AC50 [5]: 57.2 µM (active)
AC50 [6]: 58.5 µM (active)
AC50 [7]: 83.3 µM (active)
AC50 [8]: 74.3 µM (active)

ClCCOCOCCCl
outcome [1]: inactive
outcome [2]: inactive
outcome [3]: inactive
outcome [4]: inactive
outcome [5]: inactive
outcome [6]: inactive
outcome [7]: inactive

CCC[CH2][Sn]([CH2]CCC)([O]C(C)=O)[O]C(C)=O
outcome [1]: inactive
outcome [2]: inactive
AC50 [3]: 17.7 µM (active)
AC50 [4]: 32.2 µM (active)
outcome [5]: inactive
outcome [6]: inactive
outcome [7]: inactive
outcome [8]: inactive

CCNc1nc(NC(C)C)nc(OC)n1
outcome [1]: inactive
outcome [2]: inactive
outcome [3]: inactive
outcome [4]: inactive
outcome [5]: inactive
outcome [6]: inactive
outcome [7]: inactive

CCOP(=O)(O)OCC (tested in a mixture with another compound)
AC50 [1]: 72.3 µM (active)
outcome [1]: inactive
AC50 [3]: 28.7 µM (active)
outcome [3]: inactive
AC50 [5]: 83 µM (active)
outcome [9]: inactive
outcome [10]: inactive
outcome [11]: inactive
outcome [12]: inactive
outcome [13]: inactive
outcome [14]: inactive
outcome [15]: inactive
outcome [16]: inactive
outcome [17]: inactive
outcome [18]: inactive
outcome [19]: inactive
outcome [20]: inactive
outcome [21]: inactive
outcome [22]: inactive
outcome [23]: inactive
outcome [24]: inactive
